Screening results as filed in PubChem.
NPSR antagonist – qHTS Assay for Antagonists of the Neuropeptide S Receptor: cAMP Signal Transduction; AID 1461, 2008; 220,000 compounds, 1% hits; Q6W5P4; Potency, µM (titrated, usually from 38.3 µM), inactives show top-dose activity change, negative = inhibition, hits mostly inhibitors; CHO-NPSR cells, cAMP TR-FRET, antagonist mode; also: nearly all actives have a fitted effect of over 50% in size
Target sequence (Q6W5P4 whole entry, looked up): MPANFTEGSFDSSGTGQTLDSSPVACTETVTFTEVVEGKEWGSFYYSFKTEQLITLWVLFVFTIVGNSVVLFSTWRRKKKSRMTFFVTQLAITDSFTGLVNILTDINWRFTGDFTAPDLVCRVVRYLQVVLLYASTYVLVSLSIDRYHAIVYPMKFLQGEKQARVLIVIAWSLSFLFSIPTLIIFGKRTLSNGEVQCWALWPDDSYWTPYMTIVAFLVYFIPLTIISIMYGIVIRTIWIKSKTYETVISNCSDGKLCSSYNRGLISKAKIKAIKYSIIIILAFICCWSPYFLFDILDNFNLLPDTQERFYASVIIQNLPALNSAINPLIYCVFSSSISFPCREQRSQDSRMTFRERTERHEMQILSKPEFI
Tau fibril ThT – qHTS for Inhibitors of Tau Fibril Formation, Thioflavin T Binding. 270,000 compounds, 2.1% hits. Microtubule-associated protein tau (Homo sapiens), P10636. Potency, µM (doses to about 57.4 µM), for the others: at the top dose activity, negative = inhibition, actives largely listed as inhibitors. AID 1460, 2008. recombinant tau K18 P301L, heparin-induced fibrillization, ThT fluorescence; also: nearly all actives have a fitted effect of over 55% in size
Target sequence (P10636 561-689 P618L limits assumed): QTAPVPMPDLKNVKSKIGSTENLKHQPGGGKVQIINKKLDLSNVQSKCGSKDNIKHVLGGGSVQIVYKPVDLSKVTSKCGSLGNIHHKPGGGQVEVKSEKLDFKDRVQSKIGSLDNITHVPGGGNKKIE
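Tau K18 P301L fragment (15 uM unlabeled plus 0.24 uM Alexa 594-labeled) in 100 mM sodium acetate pH 7 with compound, fibrillization induced by 20 uM heparin for 6 hr at 37 C. Thioflavin T (30 uM) added, fluorescence read after 1 hr (ex 450, em 510 nm).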
Tau FP inhib – qHTS for Inhibitors of Tau Fibril Formation, Fluorescence Polarization; Microtubule-associated protein tau (Homo sapiens), P10636; K18 P301L tau heparin fibrillization, Alexa594 FP, 6 h; Potency, µM (titrated, usually from 57.7 µM), for the others: at the highest dose activity, negative = inhibition, most hits filed as inhibitors; 280,000 compounds, 0.39% hits; also: nearly all actives have a fitted effect of over 55% in size
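Read-out: fluorescence polarization of Alexa 594-labeled tau (0.24 uM), 555 nm excitation, 632 nm emission. Mixtures held 15 uM unlabeled K18 P301L, compound and 20 uM heparin, pH 7 acetate buffer, incubated 6 hr at 37 C.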
Luc counter – Counterscreen for Luciferase (Kinase-Glo TM) Inhibition; Luciferin 4-monooxygenase (Photuris pensylvanica), Q27757; Potency, µM (doses to about 38.3 µM), for the others: at the highest dose activity change, negative = inhibition, usual class: inhibitors; Kinase-Glo luciferase, ATP luminescence, 8 min; 200,000 compounds, 0.28% hits; also: nearly all actives have a fitted effect of over 60% in size
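Compound is pinned into ATP-containing buffer (10 uM ATP, imidazole pH 7.2, 7 mM MgCl2). Kinase-Glo luciferase reagent is then added. Light output is recorded following an 8-min room-temperature incubation.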
Tau fluor counter – Counterscreen qHTS for Inhibitors of Tau Fibril Formation, Fluorescence Polarization | tau K18 P301L (four-repeat tau fragment) Alexa594 fluorescence, heparin fibrillization | Potency, µM (titrated, usually from 57.7 µM), for the others: top-dose activity change, negative = decrease | 280,000 compounds, 0.93% hits | AID 1463, 2008; also: nearly all actives have a fitted effect of over 55% in size
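Human K18 P301L tau (15 uM unlabeled plus 0.24 uM Alexa 594-labeled, final) in 100 mM sodium acetate pH 7 was mixed with compound and 20 uM heparin and incubated 6 hr at 37 C.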
The depositor's hits bear a star; ? = inconclusive; / = not tested or not shown; [ ] = another dose, or the depositor's remark. Shown are actives, neighbours in structure and some others; about 3.3% of the full set was active somewhere. Calls follow the shape of the dose curve; as a rule, active = well fitted curve in the direction sought with a large enough effect; inconclusive = small, poorly fitted or top-dose-only effect, or another doubt; inactive = no such curve, though single readings can be large; an effect the other way counts as inactive or inconclusive. % is scaled to controls: 0 for no effect and ±100 for the full control effect; potency is read from the fitted curve at half-maximal effect.

SMILES	NPSR antagonist	Tau fibril ThT	Tau FP inhib	Luc counter	Tau fluor counter
COc1ccccc1Nc1nc(NCC2CCCO2)c2ccccc2n1 (stereo not drawn)	41.7%	-2.5%	5.5%	-1.7%	-7.4%[2.34 µM]
Nc1ccc(-c2nc3ccc(-c4nc5ccc(N)cc5[nH]4)cc3[nH]2)cc1	5.4%[46.1 µM]	12.6µM*	10.3%	2.3%[39.9 µM]	12.6µM*[quencher]
O=C(Nc1ccccc1)Nc1ccc(C(=O)N2CCOCC2)cc1	-10.8%[46.1 µM]	3.8%	-0.4%	3.16µM*	1.6%
CCCCSc1ccc2nc(-c3ccc(C#N)cc3)cn2c1	-29.3%[46.1 µM]	-5.8%	-11.2%	5.7%	-28.5%
O=C(CSc1ccc(-c2ccncc2)nn1)c1ccccc1	8.7%	-9.7%	-9.6%	1.7%	-8.5%
O=C(Nc1cccc(C(F)(F)F)c1)c1ccc(F)c(S(=O)(=O)N2CCc3ccccc3C2)c1	/	10.1%	?	/	?
Cc1ccc(Nc2cc(C)nc(-c3ccccc3O)n2)cc1	?	?	?	-2.0%	8.91µM*[quencher]
COc1ccc(-c2nn(-c3ccccc3)cc2C2CC(c3cccs3)=NN2C(=O)CCC(=O)O)cc1 (stereo not drawn)	-40.9%	/	-10.7%	/	-2.3%
COC(=O)c1sc2cccc(F)c2c1S(=O)(=O)Nc1cc(C)c(Cl)cc1OC	/	-4.0%	-13.7%	/	-28.6%
Nc1cc2nsnc2cc1Br	2.51µM*	8.91µM*	?	-1.2%	?
O=C(Nc1ncc([N+](=O)[O-])s1)c1cccc([N+](=O)[O-])c1	5.01µM*	17.8µM*	12.7%	/	-14.3%
Cc1nc(NC(=O)c2ccccc2)sc1-c1csc(Nc2cccc(F)c2)n1	?	7.94µM*	?	-1.2%	11.2µM*[quencher]
O=C1NC(=Nc2ccc(O)cc2)S/C1=C\C=C\c1ccco1	20.3%[7.67 µM]	1.58µM*	?	/	?
CC(C)(C)c1ccc(C(=O)Nc2ccc(-c3nc4cc(Cl)ccc4o3)cc2)cc1	/	-3.5%	3.2%	/	6.5%
CSc1nc(O)c(/C=C2\C=Nc3ccccc32)[nH]1	-12.2%	1.3%	6.6%	6.31µM*	-5.0%
Cc1cc2c(cc1C)NC(CC(=O)Nc1cccc(Cl)c1)C(=O)N2 (stereo not drawn)	/	?	9.9%	/	25.1µM*[quencher]
N[C@H](CS)C(=O)O	/	?	?	/	-11.5%
CC1=NN(c2ccccc2)C(=O)/C1=C\c1cn(C)c2ccccc12	-34.7%	7.08µM*	?	-1.6%	?
CC(C)=CCC/C(C)=C/Cc1c(O)ccc(C(=O)/C=C/c2ccc(O)cc2)c1O	-29.9%	20µM*	7.94µM*	0.7%	4.47µM*[quencher]
COc1cccc(N2CCN(S(=O)(=O)c3ccc4[nH]c5c(c4c3)CCCC5)CC2)c1	/	1.6%	0.1%	/	?
COc1cccc(C2C3=C(N=c4s/c(=C\c5ccc(OCC(=O)O)cc5)c(=O)n42)c2ccccc2CC3)c1 (stereo not drawn)	-57.6%	22.4µM*	-14.1%	/	-12.8%
O=C1c2ccccc2C(=O)c2c1oc(C(F)(F)F)c2C(=O)c1ccccc1	5.01µM*	?	-4.0%	1.0%	?
O=C(Cc1ccccc1)Nc1nc(-c2cccc([N+](=O)[O-])c2)cs1	6.1%	-5.0%	6.4%	1.1%	-28.0%
CCOc1ccccc1CNC(=O)C1CCN(C(=O)N2CCOc3ccc(Cl)cc32)CC1	/	31.6µM*	?	/	?
CC(C)=NO[C@@H](C)CN1CCCc2nc(C)c(C)cc21	/	-2.2%[11.5 µM]	-9.1%[11.6 µM]	/	-1.1%[11.6 µM]
COc1cccc(CNC(=O)CCS(=O)(=O)c2cc3c4c(c2)CCN4C(=O)CC3)c1	/	-2.5%	1.1%	/	1.7%
Cc1cccc(Cn2c(=O)n3nc(-c4ccccc4)nc3c3ccccc32)c1	/	-5.7%	?	/	-22.4%
